Results filed as inconclusive are left out. Activity calls are given as the source filed them. Unless noted, calls follow the shape of the dose curve; as a rule, active = well fitted curve in the direction sought with a large enough effect; inconclusive = small, poorly fitted or top-dose-only effect, or another doubt; inactive = no such curve, though single readings can be large; an effect the other way counts as inactive or inconclusive.

The nature of experiment [1]: Cytometric Cell-Based qHTS for Inhibitors of the mTORC1 Signaling Pathway in MEF (Tsc2-/-, p53-/-) Cells (AID 2660).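 Also: Tsc2 and p53 null MEFs carrying empty vector with compound for 24 h; percent of cells above a phospho-rpS6 to PI ratio cutoff in each well; series mostly up to about 38 µM.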 In outline:
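Cells are plated, treated with compound for 24 hrs at 37 degree Celsius, then fixed, blocked and immunostained for phospho-rpS6 Ser235/236. Propidium iodide counterstain follows. Per-well % positive cells is derived from the PI-normalized phospho-S6 signal.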

Experiment [2] is described as follows: High Content Imaging Cell-Based qHTS for Inhibitors of the mTORC1 Signaling Pathway in MEF (Tsc2-/-, p53-/-) Cells (AID 2666).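 Also: percent of cells scored positive for phospho-rpS6 Ser235/236 immunostaining by imaging.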 In outline:
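Cells were plated, dosed with compound after 24 hrs, and incubated another 24 hrs at 37 degree Celsius. Fixed cells were immunostained for phospho-rpS6 Ser235/236 and counterstained, and the normalized signal was scored as % active cells against rapamycin and DMSO controls.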

The nature of experiment [3]: High Content Imaging Cell-Based qHTS for Inhibitors of the mTORC1 Signaling Pathway in MEF Cells (AID 2667).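 Also: Tsc2-/- p53-/- MEFs stably re-expressing wild-type Tsc2 exposed 24 h; series mostly up to about 38 µM.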 In outline: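 Immunofluorescence for rpS6 phosphorylation in MEFs of Tsc2-/-, p53-/- background rescued with WT Tsc2. Compound exposure lasted 24 hrs. Inhibition was scored against rapamycin-treated control wells.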
Experiment [4] can be described thus: Cytometry Cell-Based qHTS for Inhibitors of the mTORC1 Signaling Pathway in MEF cells (AID 2668).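 Also: Tsc2-/- p53-/- mouse embryonic fibroblasts stably re-expressing wild-type Tsc2; percent cells positive for phospho-rpS6 Ser235/236 relative to propidium iodide stain; series mostly up to about 38 µM.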 In outline:
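Tsc2-/-, p53-/- MEFs re-expressing WT Tsc2; cpd 24 hrs, 37 degree Celsius; PFA fix, Alexa-488 p-rpS6 (Ser235/236) Ab 2 hrs RT, PI counterstain; Acumen 488nm scan; p-S6/PI ratio → % positive cells; PI count = viability.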

Experiment [5] is described as follows: Validation screen for small molecules that induce DNA re-replication in MCF 10A normal breast cells (AID 463097). Also: nearly all actives have a fitted effect of over 60% in size. In outline: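 Image-based qHTS: normal breast cells are incubated with compound for 48 hr, stained with Hoechst, and scanned for total nuclear fluorescence. Compounds raising the fraction of nuclei with elevated DNA content count as re-replication inducers.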

Experiment [6] deals with Ubiquitin carboxyl-terminal hydrolase 2 (Homo sapiens) (UniProt O75604). In words: qHTS Validation Assay for Inhibitors of Ubiquitin-specific Protease USP2a Using CHOP2 as the Reporter (AID 463106). In outline: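 10nM USP2 core + cpd, 30min RT; add 25nM Ub-CHOP2/25nM substrate; 60min RT; FI 485/531nm. Buffer Tris pH 8.0, CaCl2, BME, CHAPS. Norm. to NEM = 100% inhibition; time-zero read flags fluorescent artifacts.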
Chain of Ubiquitin carboxyl-terminal hydrolase 2 (Homo sapiens) (O75604 whole entry, looked up): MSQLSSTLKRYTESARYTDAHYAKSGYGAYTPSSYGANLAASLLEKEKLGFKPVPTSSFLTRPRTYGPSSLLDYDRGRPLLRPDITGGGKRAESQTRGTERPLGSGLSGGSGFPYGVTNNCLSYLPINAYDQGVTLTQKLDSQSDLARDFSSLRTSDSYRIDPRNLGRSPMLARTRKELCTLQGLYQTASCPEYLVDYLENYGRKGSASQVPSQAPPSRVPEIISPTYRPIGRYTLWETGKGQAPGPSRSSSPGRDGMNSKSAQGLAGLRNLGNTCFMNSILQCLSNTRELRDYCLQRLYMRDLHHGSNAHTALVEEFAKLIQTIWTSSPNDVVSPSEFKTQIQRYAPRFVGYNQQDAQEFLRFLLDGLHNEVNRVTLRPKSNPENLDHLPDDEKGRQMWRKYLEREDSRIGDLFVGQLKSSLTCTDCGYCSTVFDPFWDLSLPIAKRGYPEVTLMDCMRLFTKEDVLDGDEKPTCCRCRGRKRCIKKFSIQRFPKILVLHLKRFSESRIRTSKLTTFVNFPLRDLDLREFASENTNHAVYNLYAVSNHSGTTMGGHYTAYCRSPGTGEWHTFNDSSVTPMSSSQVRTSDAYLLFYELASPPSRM

For experiment [7], the target named is DNA polymerase III PolC-type (Bacillus subtilis (strain 168)) (UniProt P13267). Put plainly: qHTS Validation Assay for the Inhibitors of DNA Replication in Gram-Positive Bacteria (AID 485295).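 Also: reconstituted holoenzyme with PolC plus beta clamp SSB and primase; PicoGreen fluorescence of double-stranded DNA made on primed circular M13 template; series mostly up to about 57 µM.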 In outline:
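First, compound is mixed with the reconstituted replication complex and held at room temperature. Next, circular single-stranded M13Gori with nucleotides starts synthesis. Finally, PicoGreen in EDTA halts the reaction and stains double-stranded product for fluorescence reading.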

The target in experiment [8] is Tumor susceptibility gene 101 protein (Homo sapiens) (UniProt Q99816). In words: qHTS Validation Assay for Iinhibitors of HIV-1 Budding by Blocking the Interaction of PTAP/TSG101 (AID 485342; calls by dose curve). In outline: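 Binding of a FITC-tagged PTAP-motif peptide (50 nM) to the Tsg101 binding domain (10 uM) is monitored by fluorescence polarization. Compounds are pin-delivered before peptide addition, and incubation runs 20 min at room temperature.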
Chain of Tumor susceptibility gene 101 protein (Homo sapiens) (Q99816 whole entry, looked up, the tested form may be a part): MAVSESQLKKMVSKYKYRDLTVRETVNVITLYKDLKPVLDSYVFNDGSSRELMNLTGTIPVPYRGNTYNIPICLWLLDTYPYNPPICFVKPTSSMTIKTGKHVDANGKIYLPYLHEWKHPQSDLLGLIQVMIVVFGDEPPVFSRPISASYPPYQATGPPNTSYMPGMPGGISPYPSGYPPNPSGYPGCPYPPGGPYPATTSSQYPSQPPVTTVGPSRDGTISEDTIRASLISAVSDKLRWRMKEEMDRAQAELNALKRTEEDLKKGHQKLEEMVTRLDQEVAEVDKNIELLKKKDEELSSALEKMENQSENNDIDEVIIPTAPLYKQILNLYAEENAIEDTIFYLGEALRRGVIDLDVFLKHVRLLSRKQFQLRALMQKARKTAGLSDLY

Experiment [9] is described as follows: qHTS Validation Assay to Find Inhibitors of Chronic Active B-Cell Receptor Signaling (AID 485345; active = well fitted curve in the direction sought with a large enough effect in the main read-out, with a control signal flat, not every such curve was filed as active). The gist of the method: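 Read-out: ratio of filter-corrected green (IkappaBalpha fusion) to red (native) luciferase signal in doxycycline-induced TMD8 cells after 4 h at 37C. Titration spanned 46 uM–3 nM; Data were normalised to basal cells and 10 uM MG-132 wells.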

The target of experiment [10] is ATP-dependent 6-phosphofructokinase (Trypanosoma brucei brucei) (UniProt O15648). Put plainly: qHTS Validation Assay to Find Inhibitors of T. brucei phosphofructokinase (AID 485368). The gist of the method:
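Enzyme reaction in triethanolamine buffer pH 8.0 with 5 mM MgCl2, 0.01% Tween20 and 0.1% BSA; PFK 1.25 nM, F6P 0.5 mM, ATP 0.1 mM, 45 min RT. ADP quantified by ADP-Glo.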

Experiment [11] is described as follows: Quantitative high throughput screen for delayed death inhibitors of the malarial parasite plastid, 96 hour incubation (AID 488745). Also: nearly all actives have a fitted effect of over 70% in size. Also: potency is read from the fitted curve at half-maximal effect. In outline: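 Growth of reporter-bearing P. falciparum in red cells is measured after 96 h with compound, covering two erythrocytic cycles. Luminescence from the integrated luciferase serves as the growth signal.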
The target of experiment [12] is Thioredoxin reductase 1, cytoplasmic (Rattus norvegicus) (UniProt O89049). In words: qHTS Assay for Substrates of Mammalian Selenoprotein Thioredoxin Reductase 1 (TrxR1) (AID 488772).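 Also: NADPH fluorescence in the first read after selenite addition and not the 8 min delta; series mostly up to about 57 µM; a drop in NADPH fluorescence below the no-compound background marks a TrxR1 substrate.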 In outline:
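Quantitative HTS in Tris-HCl buffer at pH 7.5 with EDTA and Tween-20, using rat TrxR1, 400 uM NADPH and 400 uM selenite (final). A fall in initial NADPH fluorescence relative to background marked substrate behaviour.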

The target is the same in experiment [13]. Put plainly: qHTS Assay for Inhibitors of Mammalian Selenoprotein Thioredoxin Reductase 1 (TrxR1) (AID 488773).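 Also: drop in NADPH fluorescence over an 8 min run after selenite addition; series mostly up to about 57 µM; nearly all actives have a fitted effect of over 40% in size.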 The following applies: Potency: inhibition. The gist of the method:
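Steps: enzyme (90 nM) plus NADPH (400 uM final), 5 min at ~22 deg C; compound added, 15 min; selenite (400 uM final) added; fluorescence followed for 8 min. Concentration-response curves derived from the normalized delta values.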

For experiment [14], the target named is M-phase phosphoprotein 8 (Homo sapiens) (UniProt Q99549). In words: qHTS Validation Assay for Inhibitors for MPP8 Chromodomain Interactions with Methylated Histone Tails (AID 488949).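 Also: 50 nM MPP8 with 50 nM peptide preformed then compounds added for 30 min; AlphaScreen signal from MPP8 chromodomain bound to biotinylated H3K9me3 peptide; top concentration of the series differs between compounds; nearly all actives have a fitted effect of over 55% in size.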 In outline: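 50 nM MPP8 + 50 nM b-H3K9me3 peptide, PBS pH 7.4/0.01% Tween-20, 30 min RT; + cpd 30 min RT; + AlphaScreen donor/Ni-chelate acceptor beads 10 ug/mL final, 30 min dark; luminescence read.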
Chain of M-phase phosphoprotein 8 (Homo sapiens) (Q99549 whole entry, looked up): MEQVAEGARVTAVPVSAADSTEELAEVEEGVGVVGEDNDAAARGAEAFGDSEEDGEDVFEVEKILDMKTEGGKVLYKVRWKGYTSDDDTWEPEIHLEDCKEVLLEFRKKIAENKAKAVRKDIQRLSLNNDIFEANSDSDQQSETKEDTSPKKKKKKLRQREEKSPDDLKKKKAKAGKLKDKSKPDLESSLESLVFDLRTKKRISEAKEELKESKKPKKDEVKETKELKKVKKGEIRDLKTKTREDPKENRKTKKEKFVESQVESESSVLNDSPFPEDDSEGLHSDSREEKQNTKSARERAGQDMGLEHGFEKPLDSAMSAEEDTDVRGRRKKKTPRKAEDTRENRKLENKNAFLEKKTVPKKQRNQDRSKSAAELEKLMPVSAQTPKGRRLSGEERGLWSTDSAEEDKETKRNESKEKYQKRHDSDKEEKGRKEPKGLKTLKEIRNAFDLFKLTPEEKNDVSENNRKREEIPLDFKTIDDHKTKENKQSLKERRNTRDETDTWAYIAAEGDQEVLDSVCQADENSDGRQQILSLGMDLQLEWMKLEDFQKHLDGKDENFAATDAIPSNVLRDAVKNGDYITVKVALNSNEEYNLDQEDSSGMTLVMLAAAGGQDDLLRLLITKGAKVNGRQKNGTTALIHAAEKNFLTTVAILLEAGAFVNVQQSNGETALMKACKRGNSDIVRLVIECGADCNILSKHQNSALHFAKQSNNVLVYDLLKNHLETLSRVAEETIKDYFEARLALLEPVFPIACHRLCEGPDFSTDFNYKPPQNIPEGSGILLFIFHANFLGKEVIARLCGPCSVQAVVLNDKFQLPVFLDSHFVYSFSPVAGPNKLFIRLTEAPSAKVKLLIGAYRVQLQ

Experiment [15] has as its target Chromobox protein homolog 1 (Homo sapiens) (UniProt P83916). Put plainly: qHTS Validation Assay for Inhibitors of HP1-beta Chromodomain Interactions with Methylated Histone Tails (AID 488953). Also: nearly all actives have a fitted effect of over 50% in size. Also: potency is read from the fitted curve at half-maximal effect. The gist of the method:
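Measured as loss of AlphaScreen luminescence from streptavidin donor and nickel acceptor beads (10 ug/mL final) bridging HP1-beta and biotin-H3(1-18)K9me3, each 50 nM. Compounds met the preassembled complex for 30 min at RT.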

Experiment [16] addresses Beta-2 adrenergic receptor (Homo sapiens) (UniProt P07550). In words: qHTS validation assay of beta-arrestin-biased ligands of beta2-adrenergic receptor (AID 485366). The gist of the method:
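Values derive from curve-fitted %Activity of a luminescent beta-arrestin recruitment reporter; compounds tested up to 46 microM on Tango cells for 18 hr at 37 degrees C, 5% CO2.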

Experiment [17] in a line: Quantitative high throughput screen for delayed death inhibitors of the malarial parasite plastid, 48 hour incubation (AID 488752). Also: potency is read from the fitted curve at half-maximal effect; nearly all actives have a fitted effect of over 65% in size. In outline: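 One parasite generation (48 h, 37 C, 5% CO2) of luciferase-reporter P. falciparum in erythrocytes is run with test compound; decreased luminescence indicates inhibited growth.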
The target of experiment [18] is Flap endonuclease 1 (Homo sapiens) (UniProt P39748). Put plainly: qHTS Validation Assay for the Inhibitors of Human Flap endonuclease 1 (FEN1) (AID 488816). The gist of the method:
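Readings taken at 0 and 15 min after starting the reaction with 50 nM (final) substrate supplied the signal. Compounds had first sat with 10 nM FEN1 reagent for 15 min at room temperature. Values come from Hill-equation concentration-response fits.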

Experiment [19] concerns the target Methanococcus maripaludis chaperonin (MmCpn) (UniProt Q6LX38). Put plainly: High-Throughput Screening for Modulators of Cytosolic Chaperonin Activity: MmCpn Primary Screen (AID 488978).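 Also: 50 nM MmCpn enzyme hydrolysing 30 µM ATP at 37 °C.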 In outline:
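Steps: chaperonin 50 nM final; add compound, 5 min RT; start with ATP, 30 uM final; hold 10 min at 37C; add ADP Transcreener HTRF reagent, 5 min; read ex 320, em 590 and 665 nm.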

Chain of Flap endonuclease 1 (Homo sapiens) (P39748 whole entry, looked up): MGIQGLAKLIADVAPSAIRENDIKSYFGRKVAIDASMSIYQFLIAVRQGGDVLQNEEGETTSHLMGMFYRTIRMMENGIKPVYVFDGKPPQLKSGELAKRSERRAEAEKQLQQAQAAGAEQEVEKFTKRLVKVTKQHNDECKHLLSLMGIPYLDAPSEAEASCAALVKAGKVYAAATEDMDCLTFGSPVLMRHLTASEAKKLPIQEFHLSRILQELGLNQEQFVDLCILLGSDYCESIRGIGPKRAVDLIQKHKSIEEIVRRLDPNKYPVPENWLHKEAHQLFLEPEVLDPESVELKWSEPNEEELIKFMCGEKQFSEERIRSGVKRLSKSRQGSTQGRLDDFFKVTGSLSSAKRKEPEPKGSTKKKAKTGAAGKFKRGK
Chain of Methanococcus maripaludis chaperonin (MmCpn) (Q6LX38 1-543): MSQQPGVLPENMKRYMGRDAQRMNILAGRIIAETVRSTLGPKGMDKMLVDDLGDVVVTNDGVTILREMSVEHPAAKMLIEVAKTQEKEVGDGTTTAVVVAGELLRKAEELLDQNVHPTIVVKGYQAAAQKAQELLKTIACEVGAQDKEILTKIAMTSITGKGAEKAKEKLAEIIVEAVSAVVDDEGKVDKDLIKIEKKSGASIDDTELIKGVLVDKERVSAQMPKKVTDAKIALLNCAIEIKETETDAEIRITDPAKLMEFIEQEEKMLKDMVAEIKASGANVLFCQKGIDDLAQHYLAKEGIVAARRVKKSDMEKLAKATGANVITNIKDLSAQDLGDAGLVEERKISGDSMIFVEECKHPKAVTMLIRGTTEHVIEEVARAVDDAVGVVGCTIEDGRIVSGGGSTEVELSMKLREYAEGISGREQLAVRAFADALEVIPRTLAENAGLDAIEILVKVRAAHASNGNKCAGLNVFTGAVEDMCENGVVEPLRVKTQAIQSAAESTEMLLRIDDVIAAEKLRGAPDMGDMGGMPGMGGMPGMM
Chain of Chromobox protein homolog 1 (Homo sapiens) (P83916 whole entry, looked up): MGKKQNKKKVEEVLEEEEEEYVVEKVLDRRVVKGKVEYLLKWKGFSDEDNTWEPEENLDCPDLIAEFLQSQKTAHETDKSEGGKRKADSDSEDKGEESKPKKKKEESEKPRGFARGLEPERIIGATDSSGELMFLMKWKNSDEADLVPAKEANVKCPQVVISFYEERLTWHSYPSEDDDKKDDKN
Chain of DNA polymerase III PolC-type (Bacillus subtilis (strain 168)) (P13267 whole entry, looked up): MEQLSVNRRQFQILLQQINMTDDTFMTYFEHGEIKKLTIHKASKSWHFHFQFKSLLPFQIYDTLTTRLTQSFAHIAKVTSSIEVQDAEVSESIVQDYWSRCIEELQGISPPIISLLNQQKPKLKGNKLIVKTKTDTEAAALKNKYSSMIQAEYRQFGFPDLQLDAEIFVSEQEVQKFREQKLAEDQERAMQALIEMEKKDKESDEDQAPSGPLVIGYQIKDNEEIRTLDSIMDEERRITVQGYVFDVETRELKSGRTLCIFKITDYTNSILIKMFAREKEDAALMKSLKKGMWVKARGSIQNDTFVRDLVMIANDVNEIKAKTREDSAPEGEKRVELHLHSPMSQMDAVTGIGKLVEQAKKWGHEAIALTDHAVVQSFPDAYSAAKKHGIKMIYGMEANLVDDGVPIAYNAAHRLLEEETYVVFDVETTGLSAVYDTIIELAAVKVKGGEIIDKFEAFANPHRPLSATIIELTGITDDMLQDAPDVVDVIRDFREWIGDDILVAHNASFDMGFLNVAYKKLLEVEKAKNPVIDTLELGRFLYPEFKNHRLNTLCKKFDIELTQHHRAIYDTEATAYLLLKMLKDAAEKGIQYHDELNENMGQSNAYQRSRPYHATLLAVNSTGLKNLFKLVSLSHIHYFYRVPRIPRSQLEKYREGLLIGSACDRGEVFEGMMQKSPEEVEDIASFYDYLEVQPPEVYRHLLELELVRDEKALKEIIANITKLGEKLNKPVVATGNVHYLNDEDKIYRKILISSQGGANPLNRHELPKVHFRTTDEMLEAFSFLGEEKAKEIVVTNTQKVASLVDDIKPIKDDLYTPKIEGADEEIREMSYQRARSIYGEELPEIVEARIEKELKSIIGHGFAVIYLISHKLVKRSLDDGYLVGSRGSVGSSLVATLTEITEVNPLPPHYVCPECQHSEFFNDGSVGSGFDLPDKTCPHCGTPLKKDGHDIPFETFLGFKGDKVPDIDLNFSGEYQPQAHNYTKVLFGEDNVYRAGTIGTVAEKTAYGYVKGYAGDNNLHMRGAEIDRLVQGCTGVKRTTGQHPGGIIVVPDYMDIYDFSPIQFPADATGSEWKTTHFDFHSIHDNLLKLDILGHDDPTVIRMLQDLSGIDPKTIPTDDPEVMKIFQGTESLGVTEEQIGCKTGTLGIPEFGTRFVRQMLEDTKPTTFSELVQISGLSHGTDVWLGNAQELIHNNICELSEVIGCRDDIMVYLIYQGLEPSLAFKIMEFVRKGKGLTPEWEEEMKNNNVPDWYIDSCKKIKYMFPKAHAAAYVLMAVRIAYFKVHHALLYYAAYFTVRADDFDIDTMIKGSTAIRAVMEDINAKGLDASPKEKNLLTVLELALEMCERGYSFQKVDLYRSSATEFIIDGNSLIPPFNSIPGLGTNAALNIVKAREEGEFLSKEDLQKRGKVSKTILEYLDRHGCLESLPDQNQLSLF
Chain of Beta-2 adrenergic receptor (Homo sapiens) (P07550 whole entry, looked up): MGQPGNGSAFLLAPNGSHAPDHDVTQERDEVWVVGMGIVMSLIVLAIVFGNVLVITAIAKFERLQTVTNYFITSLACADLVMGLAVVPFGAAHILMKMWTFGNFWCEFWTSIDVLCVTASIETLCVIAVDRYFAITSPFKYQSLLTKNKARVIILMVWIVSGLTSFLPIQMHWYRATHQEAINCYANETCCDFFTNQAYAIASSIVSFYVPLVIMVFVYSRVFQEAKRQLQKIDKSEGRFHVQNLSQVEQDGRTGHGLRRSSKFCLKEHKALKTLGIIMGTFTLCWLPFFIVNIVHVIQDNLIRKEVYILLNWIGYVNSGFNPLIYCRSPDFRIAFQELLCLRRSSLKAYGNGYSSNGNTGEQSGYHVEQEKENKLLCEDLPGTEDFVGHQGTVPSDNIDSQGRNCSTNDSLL

On to `CCCc1c(OCCCOc2ccc(OCC(=O)O)cc2)ccc(C(C)=O)c1O`, for which the result in [1], in experiment [8], in experiment [9] and in [12] was inactive. Further, the Potency entry in [2], in experiment [3], in [4], in experiment [5], in experiment [6] and in [7] was “inactive” in each case. The Potency entry in experiment [10], in experiment [11], in [13], in [14] and in experiment [15] was “inactive” throughout.
Turning to `CCCN(CCc1ccccc1)C1CCc2c(O)cccc2C1` (stereo not given), the result in experiment [1], in [8], in experiment [9], in [16], in experiment [12] and in experiment [19] was inactive. The Potency result in [2], in [4], in [5], in experiment [6], in [7] and in experiment [10] was “inactive” throughout. Further, the Potency result in experiment [13], in [18], in experiment [14] and in experiment [15] was “inactive” throughout. Besides, the Potency in experiment [11] and in experiment [17] was 3.29 µM (active) each time.
`CC1=C(/C=C/C(C)=C/C=C/C(C)=C\C(=O)O)C(C)(C)CCC1`: the compound was called inactive in experiment [1], in experiment [8], in [16], in [12] and in [19]. The Potency entry in experiment [2], in [3], in [5], in experiment [6], in experiment [7] and in experiment [10] was “inactive” each time. Also, the Potency result in [18], in [14] and in experiment [15] was “inactive” each time.
Take `C=C1C[C@@]23CC[C@H]4[C@@](C)(CCC[C@@]4(C)C(=O)OC4OC(CO)C(O)C(O)C4O)[C@@H]2CC[C@]1(OC1OC(CO)C(O)C(O)C1OC1OC(CO)C(O)C(O)C1O)C3` (stereo not given in full): the outcome in [1], in experiment [8], in experiment [12] and in experiment [19] was inactive. Also, the Potency entry in experiment [2], in experiment [3], in experiment [4], in experiment [6], in [7] and in [13] was “inactive” in each case. For the same compound, the Potency entry in [18] and in [14] was “inactive” in each case. Further, the Potency in [15] was 0.006 µM (active).
Regarding `CC(C)(CO)Cc1cc(C(C)(C)C)c(O)c(C(C)(C)C)c1`, the call in [1], in [8], in experiment [16] and in experiment [19] was inactive. Moreover, the Potency result in experiment [2], in experiment [3], in experiment [4], in experiment [6], in experiment [7] and in experiment [11] was “inactive” throughout. Also, the Potency result in [13], in [18] and in experiment [14] was “inactive” throughout.
Regarding `C=CCNc1ncnc2ccc(Br)cc12`, the compound was called inactive in experiment [1], in experiment [8], in experiment [16], in experiment [12] and in experiment [19]. Moreover, the Potency result in experiment [2], in [3], in experiment [6], in experiment [7], in [10] and in [13] was “inactive” throughout. The Potency result in experiment [18] and in [14] was “inactive” in each case.
For `Brc1c(Br)c(Br)c2[nH]cnc2c1Br`, the outcome in experiment [1], in experiment [8], in experiment [16] and in experiment [12] was inactive. The Potency entry in experiment [2], in [3], in experiment [4], in [6], in experiment [7] and in experiment [10] was “inactive” throughout. Besides, the Potency result in [13], in experiment [18], in experiment [14] and in experiment [15] was “inactive” in each case.

The record behind these values is PubChem BioAssay (NCATS).
